# Laboratory results as given in PubChem BioAssay AID1224862 (National Center for Advancing Translational Sciences (NCATS), 2016).
# Inconclusive results are not listed. Unmarked numbers belong to inactive results. Calls of active or inactive are those of the source. Calls come from the whole dose curve; as a rule, active = well fitted cell-killing curve with a large enough effect; inconclusive = small, poorly fitted or top-dose-only effect, or effect the other way; inactive = flat fitted curve, though single readings scatter.
# Assay: Compound cytotoxicity measured by an ATP content assay as a counter-screen for lead compounds in human astrocytoma cell line (SNB-19)
# Conditions: SNB-19 astrocytoma viability, ATP luminescence; series mostly up to 46.1 µM; activity change, negative = cytotoxicity: at the top concentration
# Method: National Center for Advancing Translational Sciences [NCATS] Johns Hopkins University School of Medicine Florida State University Assay Overview: Many compounds can cause cytotoxicity at high compound concentrations. […] The compound cytotoxicity may also cause side effects or toxicity in human. Thus, the compound cytotoxicity needs to be measured in each cell type and each compound incubation time - same as these in the compound screening assay. The compound cytotoxicity can be measured by cell viability assays such as the ATP content assay. We use an ATP content assay kit for cell viability measurement. It measures ATP content (level) in human astrocytoma cell line (SNB-19) using a luminescence readout that is proportional to viable cell numbers. Decrease in the luminescence signal after the compound treatment indicates reduced cell viability and cell death caused by compound treatment.
# Assay Protocol Summary: The medium for SNB-19 cells is composed of RPMI 1640 (ATCC, Cat.# 30-2001), 10% fetal bovine serum (FBS) (GE healthcare Life Sciences, Cat.# SH30071.03), and 1% Pen/Strep (Gibco, Cat.# 15140-122). The ATP content assay kit (PerkinElmer, Cat.# 6016731) was used to determine cell viability. The reagent was reconstituted and prepared as described by the manufacturer. Cells were seeded in 384- or 1536-well assay plates and cultured at 37 C with 5% CO2 for 16 to 20 hours. The typical cell seeding density in the 1536-well plate assay is 250 cells/well in 3ul medium for SNB-19 cells in tissue culture treated plates. Compounds were added to cells and incubated for a specific time such as 6, 24, or 72 hours before addition of the reagent mixture of the ATP content assay kit at 1:1 ratio. After incubation at room temperature for 10 minutes, the luminescence intensity in assay plates was measured using a ViewLux plate reader (PerkinElmer). […] The percentage inhibitions of the decreased cell viability by small molecules were then calculated that indicate compound cytotoxicity.
SMILES,"activity change, negative = cytotoxicity",Potency
COc1cc2nc(-c3ccc(N4CCN(C)CC4)cc3)nc(NCCN3CCOCC3)c2cc1OC,-25.2%,
O=C(O)[C@@H](c1ccc(OCc2ccc3ccccc3n2)cc1)C1CCCC1,5.33%,
CC1(C)OC2=C(C(=O)c3ccccc3C2=O)[C@H](NCc2ccccc2)[C@H]1O,,8.91 µM (active)
O=C(/C=C/c1ccccc1)NCCO,9.32%,
CN1CC(=O)N2C(Cc3c([nH]c4ccccc34)[C@H]2c2ccc3c(c2)OCO3)C1=O (stereo not given in full),12.4%,
O=S(=O)(O)c1ccc2nc(-c3ccccc3)[nH]c2c1,1.86%,
Oc1ccc(/C=C/c2cc(O)cc(O)c2)cc1,,24.5 µM (active)
N#CC1(c2ccc(NC(=O)c3cccnc3NCc3ccncc3)cc2)CCCC1,-12.2%,
COc1cc2nc(N3CCN(C(=O)C4CCCO4)CC3)nc(N)c2cc1OC (stereo not given),7.25%,
CN(C)CCCSc1ccccc1NC(=O)/C=C/c1ccccc1,-13.8%,
N#C/C(=C\c1ccc(O)c(O)c1)C(=O)Nc1ccccc1,9.03%,
Cc1ccc(O)c(N=Nc2ccccc2)n1,,7.74 µM (active)
O=C(O)[C@H](CC(=O)N1C[C@@H]2CCCC[C@H]2C1)Cc1ccccc1,9.77%,
Clc1ccccc1-c1nc(-c2ccncc2)no1,-16.2%,
NC(N)=NN=C(/C=C/c1ccc([N+](=O)[O-])o1)/C=C/c1ccc([N+](=O)[O-])o1,,17.3 µM (active)
O=C(OCc1ccccc1)c1ccc(O)cc1,-20.4%,
O=c1[nH]nc(Sc2ncc([N+](=O)[O-])s2)n1-c1ccc2c(c1)OCCO2,,4.89 µM (active)
Cc1csc(NC(=O)c2sc3nc4c(c(C(F)(F)F)c3c2N)CCC4)n1,,4.35 µM (active)
CC(=C(CCOC(=O)C(C)C)SSC(CCOC(=O)C(C)C)=C(C)N(C=O)Cc1cnc(C)nc1N)N(C=O)Cc1cnc(C)nc1N,-24.1%,
C[C@@H](N)c1ccc(C(=O)Nc2ccnc3[nH]ccc23)cc1,10.8%,

SMILES,"activity change, negative = cytotoxicity",Potency
O=C(O)CCC(=O)c1ccc(-c2ccccc2)cc1,-1.74%,
O=S(=O)(O)CCSSCCS(=O)(=O)O,-11.8%,
CCC(C(=O)O)c1ccc(N2Cc3ccccc3C2=O)cc1 (stereo not given),-10.4%,
CC1(C)Cc2c(sc(NC(=S)NC(=O)c3ccccc3)c2C(=O)O)CO1,10.2%,
O=c1oc2cc(O)ccc2s1,-3.49%,
O=C(CS)Nc1ccccc1,31.3%,
CC(C(=O)O)c1ccc2c(c1)[nH]c1ccc(Cl)cc12 (stereo not given),13.1%,
CO[C@H]1C(=O)[C@]2(C)[C@@H](OC)C[C@H]3OC[C@@]3(OC(C)=O)[C@H]2[C@H](OC(=O)c2ccccc2)[C@]2(O)C[C@H](OC(=O)[C@H](O)[C@@H](NC(=O)OC(C)(C)C)c3ccccc3)C(C)=C1C2(C)C,8.56%,
Cc1cccc(C#Cc2ccccc2)n1,,24.5 µM (active)
CCC(C)SSc1ncc[nH]1 (stereo not given),-19.8%,
O[C@@H](COc1cccc2ncccc12)CN1CCN(C2c3ccccc3[C@@H]3[C@H](c4ccccc42)C3(F)F)CC1 (stereo not given in full),2.37%,
CN1CCN(c2cc3c(nn2)Oc2ccccc2N3C)CC1,14.2% [at 23.8 µM],
COc1ccc2nc(NC(=O)Nc3ccccc3)sc2c1,,19.5 µM (active)
CC(C)(C)COc1ccc(-n2cc(C(=O)O)cn2)cc1C#N,4.08% [at 88.3 µM],
O=C1c2ccccc2-[n+]2ccc3c([nH]c4ccccc43)c21,,4.35 µM (active)
C[C@@H](O[C@H]1OCCN(Cc2n[nH]c(=O)[nH]2)[C@@H]1c1ccc(F)cc1)c1cc(C(F)(F)F)cc(C(F)(F)F)c1,-15.8%,
Nc1nc2ccc([N+](=O)[O-])cc2s1,14.7% [at 88.3 µM],
COc1ccc(C=CC(=O)Nc2ccccc2C(=O)O)cc1OC,-17.9%,
COc1ccnc2c1CCCCC2S(=O)c1nc2ccccc2[nH]1 (stereo not given),-9.48%,
Cc1ccc(O)c(-n2nc3ccccc3n2)c1,-13.5%,
